# Assay results: PubChem BioAssay
# Active and inactive are the calls of the source.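 Rule for the calls: active = viability loss from added drug above about 55%, and viability with drug at most 40%, in both replicates (limit read from the data, passing the limit was not always enough); inconclusive = both conditions met in only one replicate; inactive = neither replicate meets both conditions.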
# Experiment: MRP1 drug-resistance reversers in H69AR cells – cell-based, doxorubicin co-treatment, pilot screen (AID 601)
# Settings: H69AR cells + 2 uM doxorubicin, CellTiter-Glo, 72 h; at 10 µM; stronger effect = higher value
row,Compound,differential viability (reversal)
1,Cc1ccc2c(c1C)NC(C(=O)O)C1CC=CC21 (stereo not given),1.46% (inactive)
2,Cc1cc(C)cc(OCC(=O)NC2=NCCS2)c1,2.82% (inactive)
3,COc1cccc(NS(=O)(=O)c2ccc3[nH]cc(C(=O)NC4CC4)c(=O)c3c2)c1,-15.6% (inactive)
4,COc1ccc(OC)c(NC(=O)C2C3CC4OC(=O)C2C4C3)c1 (stereo not given),8.29% (inactive)
5,CN(C)C(=O)COc1ccc2cc(-c3ccccc3)c(=O)oc2c1,-2.2% (inactive)
6,CC1CN(CC(O)COc2ccccc2C(C)(C)C)CC(C)O1 (stereo not given),-11.3% (inactive)
7,CN(C)CCCN1c2ccccc2CCc2ccc(Cl)cc21,12% (inactive)
8,COc1ccc(NC(=O)c2oc3ccccc3c2NC(=O)c2ccco2)cc1,-0.385% (inactive)
9,CC1(C)SC2[C@H](NC(=O)C(NC(=O)N3CCNC3=O)c3ccccc3)C(=O)N2C1C(=O)O (stereo not given in full),1.74% (inactive)
10,CC(=O)OC1CSc2nc3ccccc3n2C1 (stereo not given),7.46% (inactive)
11,O=S(=O)(NCC1CCCO1)c1ccc2c(c1)OCCO2 (stereo not given),0.805% (inactive)
12,O=c1c2ccccc2c(/C=N/n2cnnc2)c(O)n1-c1ccccc1,16.3% (inactive)
13,COc1ccc(C2=CC(=O)OC3(CCCCC3)O2)cc1,-28.8% (inactive)
14,CCCC1(C(=O)OC)NC(c2cc(OC)c(OC)c(OC)c2)C2C(=O)N(CC)C(=O)C21 (stereo not given),-1.5% (inactive)
15,C#CCN(C)Cc1ccccc1,-6.42% (inactive)
16,CCOC(=O)CSc1nc2sc(C)c(C)c2c(=O)[nH]1,-15.3% (inactive)
17,c1coc(CN(Cc2cccs2)Cc2nnnn2C2CCCCC2)c1,-4.73% (inactive)
18,CCn1cnc2sc(C(=O)Nc3ccc4c(c3)OCO4)c(C)c2c1=O,11% (inactive)
19,COc1ccc(CCN(Cc2cc3cccc(C)c3[nH]c2=O)C(=O)N2CCCC2)cc1OC,1.51% (inactive)
20,COCCCNC(=O)C1CCN(C(=O)Nc2ccc(Cl)cc2)CC1,11.6% (inactive)

row,Compound,differential viability (reversal)
1,CC1(C)CC(=O)C(C=NC(CCC(N)=O)C(=O)O)=C(O)C1 (stereo not given),8.63% (inactive)
2,O=c1c(O)c(-c2ccc(O)cc2O)oc2cc(O)cc(O)c12,-2.28% (inactive)
3,CNC(=O)OC(C)CNS(=O)(=O)c1ccc(C)cc1 (stereo not given),6.22% (inactive)
4,Cc1ccc(S(=O)(=O)N2CCN(c3nc(C(C)C)c4c(c3C#N)CC(C)(C)OC4)CC2)cc1,9.54% (inactive)
5,Cc1ccc(Cl)cc1N1CCN(C(=O)CN2C(=O)c3cccc4cccc2c34)CC1,-4.18% (inactive)
6,Cc1ccc2c(CC(=O)OCc3csc(C)n3)coc2c1,2.5% (inactive)
7,CC(C)(C)n1ncc2c(=O)n(CC(=O)NCc3ccccc3)cnc21,-48.5% (inactive)
8,COc1ccc(OCC(=O)Nc2ccc(N3CCOCC3)c(Cl)c2)cc1,2.16% (inactive)
9,O=C(Nc1ccccc1-c1ccccc1)NC1CCN(C(=O)N2CCOCC2)CC1,3.68% (inactive)
10,O=C1[C@@H]2C(c3ccccc3Cl)=NO[C@@H]2C(=O)N1Cc1ccccc1,4.24% (inactive)
11,CC(=O)c1ccc(NC(=O)CCc2c(C)nc3ncnn3c2C)cc1,6.04% (inactive)
12,Cc1nc2scc(-c3ccco3)c2c(=O)n1/N=C/N(C)C,2.7% (inactive)
13,O=C(O)c1ccc(COc2ccc(Cl)cc2)o1,9.97% (inactive)
14,Cn1cc(C(=O)NC2CCCCCCC2)c(=O)c2cc(S(=O)(=O)N3CCCC3)ccc21,0.325% (inactive)
15,Cc1ccc(C2=N/C(=C/N3CCOCC3)C(=O)O2)cc1,13.1% (inactive)
16,CCc1ccccc1NC(=O)C(CC)Sc1nc2cc3c(cc2c(=O)n1Cc1ccco1)OCO3 (stereo not given),13.2% (inactive)
17,Cc1cc(C(=O)NCc2cccnc2)no1,6.27% (inactive)
18,Cc1cc(/C=N\O)c(C)n1-c1ccncc1,-5.03% (inactive)
19,O=C(Cn1c(=O)n(CC2CCCO2)c(=O)c2ccccc21)c1ccccc1 (stereo not given),-7.53% (inactive)
20,O=C(c1ccco1)N1CCN(CC2CC3C=CC2C3)CC1 (stereo not given),5.7% (inactive)

# Same assay, conditions: H69AR cells + 2 uM doxorubicin, CellTiter-Glo, 72 h; measured here: viability with 2 uM doxorubicin; at 10 µM; stronger effect = lower value
row,Compound,viability [%]
1,Cc1ccc2c(c1C)NC(C(=O)O)C1CC=CC21 (stereo not given),96.7
2,Cc1cc(C)cc(OCC(=O)NC2=NCCS2)c1,93.3
3,COc1cccc(NS(=O)(=O)c2ccc3[nH]cc(C(=O)NC4CC4)c(=O)c3c2)c1,85.7
4,COc1ccc(OC)c(NC(=O)C2C3CC4OC(=O)C2C4C3)c1 (stereo not given),90
5,CN(C)C(=O)COc1ccc2cc(-c3ccccc3)c(=O)oc2c1,92.9
6,CC1CN(CC(O)COc2ccccc2C(C)(C)C)CC(C)O1 (stereo not given),89.3
7,CN(C)CCCN1c2ccccc2CCc2ccc(Cl)cc21,53.2
8,COc1ccc(NC(=O)c2oc3ccccc3c2NC(=O)c2ccco2)cc1,78.8
9,CC1(C)SC2[C@H](NC(=O)C(NC(=O)N3CCNC3=O)c3ccccc3)C(=O)N2C1C(=O)O (stereo not given in full),93.6
10,CC(=O)OC1CSc2nc3ccccc3n2C1 (stereo not given),85.9
11,O=S(=O)(NCC1CCCO1)c1ccc2c(c1)OCCO2 (stereo not given),96.8
12,O=c1c2ccccc2c(/C=N/n2cnnc2)c(O)n1-c1ccccc1,83.9
13,COc1ccc(C2=CC(=O)OC3(CCCCC3)O2)cc1,85.3
14,CCCC1(C(=O)OC)NC(c2cc(OC)c(OC)c(OC)c2)C2C(=O)N(CC)C(=O)C21 (stereo not given),90.4
15,C#CCN(C)Cc1ccccc1,100
16,CCOC(=O)CSc1nc2sc(C)c(C)c2c(=O)[nH]1,108
17,c1coc(CN(Cc2cccs2)Cc2nnnn2C2CCCCC2)c1,80.4
18,CCn1cnc2sc(C(=O)Nc3ccc4c(c3)OCO4)c(C)c2c1=O,83
19,COc1ccc(CCN(Cc2cc3cccc(C)c3[nH]c2=O)C(=O)N2CCCC2)cc1OC,97.3
20,COCCCNC(=O)C1CCN(C(=O)Nc2ccc(Cl)cc2)CC1,87.4

row,Compound,viability [%]
1,CC1(C)CC(=O)C(C=NC(CCC(N)=O)C(=O)O)=C(O)C1 (stereo not given),83.3
2,O=c1c(O)c(-c2ccc(O)cc2O)oc2cc(O)cc(O)c12,99.6
3,CNC(=O)OC(C)CNS(=O)(=O)c1ccc(C)cc1 (stereo not given),90.8
4,Cc1ccc(S(=O)(=O)N2CCN(c3nc(C(C)C)c4c(c3C#N)CC(C)(C)OC4)CC2)cc1,70
5,Cc1ccc(Cl)cc1N1CCN(C(=O)CN2C(=O)c3cccc4cccc2c34)CC1,76.3
6,Cc1ccc2c(CC(=O)OCc3csc(C)n3)coc2c1,96
7,CC(C)(C)n1ncc2c(=O)n(CC(=O)NCc3ccccc3)cnc21,63.9
8,COc1ccc(OCC(=O)Nc2ccc(N3CCOCC3)c(Cl)c2)cc1,88.2
9,O=C(Nc1ccccc1-c1ccccc1)NC1CCN(C(=O)N2CCOCC2)CC1,99.5
10,O=C1[C@@H]2C(c3ccccc3Cl)=NO[C@@H]2C(=O)N1Cc1ccccc1,100
11,CC(=O)c1ccc(NC(=O)CCc2c(C)nc3ncnn3c2C)cc1,87.1
12,Cc1nc2scc(-c3ccco3)c2c(=O)n1/N=C/N(C)C,92.6
13,O=C(O)c1ccc(COc2ccc(Cl)cc2)o1,88.1
14,Cn1cc(C(=O)NC2CCCCCCC2)c(=O)c2cc(S(=O)(=O)N3CCCC3)ccc21,90.6
15,Cc1ccc(C2=N/C(=C/N3CCOCC3)C(=O)O2)cc1,77.5
16,CCc1ccccc1NC(=O)C(CC)Sc1nc2cc3c(cc2c(=O)n1Cc1ccco1)OCO3 (stereo not given),15.1
17,Cc1cc(C(=O)NCc2cccnc2)no1,93
18,Cc1cc(/C=N\O)c(C)n1-c1ccncc1,96.4
19,O=C(Cn1c(=O)n(CC2CCCO2)c(=O)c2ccccc21)c1ccccc1 (stereo not given),89
20,O=C(c1ccco1)N1CCN(CC2CC3C=CC2C3)CC1 (stereo not given),90.1
